# Test results as given in PubChem BioAssay (Tox21).
# Results filed as inconclusive are left out. A call without a number means that no potency is given here. Active and inactive are the calls of the source. Calls come from the whole dose curve; as a rule, active = well fitted cell-killing curve with a large enough effect in the repeat runs; inconclusive = weak or mixed curves; inactive = flat fitted curve, though single readings scatter.
# Test: qHTS RealTime-Glo MT Cell Viability Assay in HepG2 cells - 24 hour (AID 1224867); note: nearly all actives have a fitted effect of over 50% in size
# Conditions: RealTime-Glo luminescence; series mostly up to 76.8 µM
# Source text: U.S. Tox21 Program National Center for Advancing Translational Sciences [NCATS] NIH Chemical Genomics Center [NCGC] U.S. Environmental Protection Agency [EPA] National Institutes of Environmental Health Sciences [NIEHS] National Toxicology Program [NTP] U.S. Food and Drug Administration [FDA] Tox21 Assay Overview: Measure of cell viability is critical in the cell-base assay. Analysis of cell viability is necessary for the characterization of cell responses to cytotoxic drugs and environmental stress. A RealTime-Glo MT Cell Viability Assay to monitor cell viability in real time of continues cell culture during 40 hours of compound treatment was used to screen Tox21 10K library compounds in HepG2 cells. The RealTime-Glo MT Cell Viability Assay is a nonlytic, homogeneous, bioluminescent method to measure cell viability in real time using a simple, plate-based method. The assay involves adding NanoLuc luciferase and a cell-permeant prosubstrate to cells in culture. Viable cells reduce the proprietary prosubstrate to generate a substrate for NanoLuc luciferase. This substrate diffuses from cells into the surrounding culture medium, where it is rapidly used by the NanoLuc Enzyme to produce a luminescent signal. The signal correlates with the number of viable cells, making the assay well suited for cytotoxicity studies.
# Tox21 Assay Protocol Summary: The mixture of HepG2 cell suspension and reagents were dispensed at 600cells/6 ul/well in 1536-well tissue culture treated black solid bottom plates using a Multidrop dispenser. After the assay plates were incubated at a 37 C/5% CO2 incubator for 5 hours, 23 nL of compounds dissolved in DMSO, positive and negative controls was transferred to the assay plate by a pintool work station. The plates were incubated at 37 C for 40 hours. The luminescence intensity were measured at 0h, 8h, 16h, 24h, 32h and 40h time points using ViewLux plate reader during compound treatment.
row,Compound,Potency
1,O=C(Cl)c1ccc(C(=O)Cl)cc1,inactive
2,Cc1ccccc1Cl,inactive
3,O=C1O[C@H]([C@H](O)CO)C(O)=C1O,inactive
4,COc1ccc2cc3[n+](cc2c1OC)CCc1cc2c(cc1-3)OCO2,inactive
5,CC(=O)OC(C)(C)C1CC=C(C)CC1 (stereo not given),inactive
6,COC(=O)/C=C\C(=O)OC,inactive
7,CC(C)c1ccc(C(C)C)cc1,inactive
8,Cc1ccc([N+](=O)[O-])cc1N,inactive
9,CN1CCCC1=O,inactive
10,C=C1C[C@]23C[C@@]1(O)CC[C@H]2[C@@]12C=C[C@H](O)[C@@](C)(C(=O)O1)[C@H]2[C@@H]3C(=O)O,inactive
11,OCc1ccc(Cl)cc1Cl,inactive
12,Nc1cccc(C(F)(F)F)c1,inactive
13,CC1(C)C(=O)N(Cl)C(=O)N1Cl,inactive
14,O=C(O)C1=NN(c2ccc(S(=O)(=O)O)cc2)C(=O)C1,inactive
15,CCCCC(CC)COC(=O)c1ccc(C(=O)OCC(CC)CCCC)cc1 (stereo not given),inactive
16,CC(C)(C)NC[C@H](O)COc1nsnc1N1CCOCC1,inactive
17,CCn1cc(C(=O)O)c(=O)c2cc3c(cc21)OCO3,inactive
18,CC(=O)Nc1ccc(CC(=O)O)cc1,inactive
19,O=C1OC(=O)c2c(Cl)c(Cl)c(Cl)c(Cl)c21,inactive
20,CC(=O)OCCC(C)C,inactive

row,Compound,Potency
1,O=C(c1ccccc1)c1ccc(O)c(O)c1O,inactive
2,O=[N+]([O-])c1ccccc1C(F)(F)F,inactive
3,OCC(O)CS (stereo not given),inactive
4,Cc1ccc(C)c(S(=O)(=O)O)c1,inactive
5,COc1c2ccoc2cc2oc(=O)ccc12,inactive
6,N#CCC(=O)O,inactive
7,Cc1nnc(NS(=O)(=O)c2ccc(N)cc2)s1,inactive
8,Cc1ccncc1,inactive
9,C1CCCNCC1,inactive
10,CC1(C)[C@@H](O[C@H]2O[C@H](C(=O)O)[C@@H](O)[C@H](O)[C@H]2O[C@@H]2O[C@H](C(=O)O)[C@@H](O)[C@H](O)[C@H]2O)CC[C@]2(C)[C@H]3C(=O)C=C4[C@@H]5C[C@@](C)(C(=O)O)CC[C@]5(C)CC[C@@]4(C)[C@]3(C)CC[C@@H]12,inactive
11,O=C1CCCCCCCCCCC1,inactive
12,CC(=O)OC/C=C(\C)CCC=C(C)C,inactive
13,Nc1nc(N)c2nc(-c3ccccc3)c(N)nc2n1,inactive
14,O=C(O)Cc1c[nH]c2ccccc12,inactive
15,CC(=O)OCc1ccc2c(c1)OCO2,inactive
16,N[C@@H](Cc1cc(I)c(Oc2ccc(O)c(I)c2)c(I)c1)C(=O)O,inactive
17,COc1cc(NC(=O)CC(C)=O)c(OC)cc1Cl,inactive
18,CS(=O)(=O)c1ccc(Cl)cc1,inactive
19,CCCCCC(C)=O,inactive
20,CCOC(=O)c1ccc(O)cc1,inactive
